An excerpt weighted towards active compounds, which were near 3.1% of everything screened.
Rtt109 Vps75 = C. albicans Rtt109 histone acetyltransferase inhibition | Q5AAJ8 | purified Rtt109/Vps75, ThioGlo CoA-SH fluorescence, 4 h | inhibition, % at 34.9 µM | 330,000 compounds, 0.16% hits;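 active = inhibition of at least 50% in every replicate; inconclusive = best replicate reaches 50% inhibition but some replicates fall short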
Target sequence (Q5AAJ8 whole entry, looked up): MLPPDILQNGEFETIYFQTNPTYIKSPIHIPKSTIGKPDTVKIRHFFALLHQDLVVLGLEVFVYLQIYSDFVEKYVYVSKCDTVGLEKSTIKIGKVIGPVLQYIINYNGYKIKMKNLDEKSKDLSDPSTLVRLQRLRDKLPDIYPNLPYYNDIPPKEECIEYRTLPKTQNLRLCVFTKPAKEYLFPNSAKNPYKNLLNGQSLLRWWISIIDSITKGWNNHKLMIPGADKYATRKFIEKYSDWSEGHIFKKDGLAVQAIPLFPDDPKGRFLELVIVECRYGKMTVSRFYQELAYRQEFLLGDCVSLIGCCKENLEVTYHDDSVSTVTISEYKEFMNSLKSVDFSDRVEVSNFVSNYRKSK
MITF act = MITF TRPM1 promoter activation in melanoma cells | 300,000 compounds, 0.75% hits | SK-MEL-5 TRPM1-promoter luciferase, 24 h; % of positive control, neutral wells = 0 | activation, % at 12.5 µM;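 active = mean activation of at least 80% with every replicate also reaching 80%; inconclusive = mean reaches 80% but some replicate falls short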
C2C12 statin = protects C2C12 myotubes from simvastatin toxicity | ATP luminescence, 48 h; scaled: DMSO 0, geranylgeraniol control 100 | rescue of ATP level, % at 7.49 µM | 330,000 compounds, 0.78% hits;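 active = mean ATP rescue above about 67%, or every replicate alone reaching that limit, limit read from the data, passing the limit was not always enough; inconclusive = no clear call, values can overlap the other calls; inactive = mean under the limit and some replicate under it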;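 note: myotubes were challenged with 10 µM simvastatin during compound exposure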
esBAF inh = SWI/SNF esBAF complex inhibition. reporter increase, % at 12.5 µM. AID 602393. mouse ES cells, Bmi1-luciferase knock-in reporter, 24 h; 100% = twice the neutral-well signal. 350,000 compounds, 2% hits; in the data active = activation above about 40%; inconclusive = no clear call, values can overlap the other calls;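 note: a rise in the Bmi1 reporter signal indicates esBAF inhibition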
Wnt bcat act = activates Wnt/beta-catenin signaling in a reporter cell assay | activator, plate reader | 300,000 compounds, 1.2% hits | activation, % at 9.35 µM; in the data active = activation above about 30%, passing the limit was not always enough; inconclusive = no clear call, values can overlap the other calls
Of the large screens only hits and unclear results are named; the others gave an inactive call.

C=CCc1ccccc1OCCCCN1CCCC1	C2C12 statin 80.2 (no result: Wnt bcat act)
CC(=O)Nc1nc2cc3c(cc2s1)OCO3	esBAF inh 57 (no result: MITF act)
CCCSc1ncnc2c1oc1ccccc12	none
O=C(Nc1ccc(C(=O)Oc2ccccc2)c(O)c1)c1ccco1	esBAF inh 57 (no result: Wnt bcat act)
CN(C(=O)COc1ccc(Cl)cc1Br)C1CCCCC1	esBAF inh 48
C[C@H](CO)N1C[C@H](C)[C@@H](CN(C)C(=O)C2CC2)Oc2cc(C3=CCCC3)ccc2S1(=O)=O	none (no result: Rtt109 Vps75, MITF act, esBAF inh, Wnt bcat act)
Cc1ccc(-n2c(C)cc(C(=O)CSc3nncs3)c2C)cc1	none (no result: C2C12 statin, esBAF inh, Wnt bcat act)
Cc1ccc(-c2ccc(CCC(=O)O)n2-c2cccc(O)c2)cc1	esBAF inh 63 (no result: Wnt bcat act)
Cc1cc(/C=C2\SC(=S)NC2=O)c(C)n1-c1cccc(O)c1	Wnt bcat act 36 (no result: C2C12 statin, esBAF inh)
Cc1cccc(OCC(=O)Nc2nccs2)c1C	Wnt bcat act 37 (no result: C2C12 statin, esBAF inh)
Cc1ccc(NC(=O)CN(C)CC(=O)NC2CCCc3ccccc32)cc1 (stereo not given)	Wnt bcat act 40
Cc1cccc(Nc2ncc3c(n2)CC(C)CC3=O)c1 (stereo not given)	MITF act inconclusive, esBAF inh 51 (no result: Wnt bcat act)
CO[C@H]1CN(C)C(=O)c2cc(NC(=O)Nc3c(C)noc3C)ccc2OC[C@H](C)N(C)C[C@@H]1C	none (no result: Rtt109 Vps75, MITF act, Wnt bcat act)
CCCCN(CCNP(=O)(OCC)OCC)CP(=O)(OCC)OCC	C2C12 statin 72 (no result: Wnt bcat act)
CCN1/C(=C/c2ccc3cc(C)ccc3[n+]2CC)Sc2ccccc21	Rtt109 Vps75 inconclusive (no result: C2C12 statin, esBAF inh)
O=c1oc(CCO)cc2ccc(C#Cc3ccsc3)cc12	MITF act 115, esBAF inh 79, Wnt bcat act 33
O=c1[nH]c(-c2ccccc2)nc2sc(-c3ccccc3)cc12	none (no result: C2C12 statin, esBAF inh)
CC(C)NC(=O)Nc1ccc2c(c1)CC(=O)N([C@H](C)CO)C[C@H](C)[C@@H](CN(C)Cc1ccc(C(F)(F)F)cc1)O2	none (no result: Rtt109 Vps75, MITF act, Wnt bcat act)
O=C(NCC[C@H]1CC[C@H](NS(=O)(=O)c2ccccc2)[C@@H](CO)O1)c1ccc2c(c1)OCO2	none (no result: Rtt109 Vps75, MITF act, Wnt bcat act)
C[C@@H]1CN([C@@H](C)CO)C(=O)c2cc(NC(=O)Nc3cccc4ccccc34)ccc2O[C@@H](C)CCCCO[C@@H]1CN(C)C(=O)NC1CCCCC1	none (no result: Rtt109 Vps75, MITF act, Wnt bcat act)
COc1ccccc1NC(=O)N[C@H]1CC[C@@H](CCNC(=O)Cc2ccccn2)O[C@@H]1CO	none (no result: Rtt109 Vps75, MITF act, Wnt bcat act)
Cc1cc(C)n(C(N)=NC(=O)c2ccc([N+](=O)[O-])cc2)n1	MITF act 95, esBAF inh inconclusive
C[C@H]1CN([C@@H](C)CO)C(=O)Cc2cc(NS(=O)(=O)c3ccc(F)cc3)ccc2O[C@H]1CN(C)Cc1ccc(Cl)c(Cl)c1	none (no result: Rtt109 Vps75, MITF act, Wnt bcat act)
CO[C@H]1CN(C)C(=O)c2cc(NC(=O)Nc3ccccc3)ccc2OC[C@@H](C)N(CC2CC2)C[C@H]1C	none (no result: Rtt109 Vps75, MITF act, Wnt bcat act)
COc1ccc2c(COC(=O)CCS(=O)(=O)c3ccccc3)cc(=O)oc2c1	none (no result: C2C12 statin, esBAF inh, Wnt bcat act)
COC(=O)COc1cc(OCC(=O)OC)c2c(C)c(Cl)c(=O)oc2c1	none (no result: C2C12 statin, esBAF inh)
Cn1c(SCc2nc3ccccc3s2)nnc1-c1cccs1	esBAF inh inconclusive (no result: Wnt bcat act)
Cc1cnn(-c2cc(Oc3ccccc3)ncn2)c1	MITF act inconclusive, esBAF inh 64.6 (no result: Wnt bcat act)
O=C(O)CSCC(=O)NC1CCCc2ccccc21 (stereo not given)	none
C[C@H](CO)N1C[C@H](C)[C@H](CN(C)Cc2ccc(C(=O)O)cc2)OCCCC[C@H](C)Oc2ccc(NC(=O)NC3CCCCC3)cc2C1=O	none (no result: Rtt109 Vps75, MITF act, C2C12 statin, Wnt bcat act)
CC(=O)Nc1ccc(-c2csc(Nc3cc(C)ccn3)n2)cc1	esBAF inh inconclusive
Cc1cc2nc(-c3ccccc3)c(Cc3cccc(F)c3)n2c(C)c1Br	none (no result: Rtt109 Vps75, MITF act)
O=[N+]([O-])c1ccc(-c2nc3ccc([N+](=O)[O-])cc3[nH]2)cc1	none (no result: C2C12 statin, esBAF inh, Wnt bcat act)
Cc1ccc(C(=O)CCNc2ccccc2)o1	esBAF inh 51.9 (no result: Wnt bcat act)
COc1ccc(N2CCN(C(=O)c3ccc4nc(N5CCCCC5)sc4c3)CC2)cc1	esBAF inh 62.5
C[C@@H]1CN([C@@H](C)CO)C(=O)c2cccc(NC(=O)C3CCCCC3)c2O[C@@H]1CN(C)S(=O)(=O)c1ccc(F)cc1	none (no result: Rtt109 Vps75, MITF act, Wnt bcat act)
O=C(NCC1CCCCC1)[C@H]1[C@H](CO)[C@H]2Cn3c(cccc3=O)[C@@H]1N2CCc1ccccc1	none (no result: Rtt109 Vps75, MITF act, Wnt bcat act)
Cc1ccc(S(=O)(=O)Nc2cccc(-c3ccc(N4CCCCCC4)nn3)c2)c(C)c1	esBAF inh 70
CC(OC(=O)C1CCCCC1)C(=O)Nc1cccc(Cl)c1 (stereo not given)	none
CC(C)CC#Cc1cnc2c(c1)C(=O)N([C@H](C)CO)C[C@@H](C)[C@H](CN(C)C(=O)Cc1ccccc1)O2	C2C12 statin 100.9 (no result: Rtt109 Vps75, MITF act, Wnt bcat act)
COCCNC(=O)C(c1ccc(C)o1)N(CC1CCCO1)C(=O)Cn1nnc2ccccc21 (stereo not given)	none
O=C(C[C@@H]1CC[C@H](NC(=O)Cc2ccccn2)[C@H](CO)O1)NCCCN1CCOCC1	none (no result: Rtt109 Vps75, MITF act, Wnt bcat act)
Cc1ccsc1C(=O)OCC(=O)c1ccc[nH]1	MITF act 109, esBAF inh 48, Wnt bcat act 38
Cc1cc(Cl)c(S(=O)(=O)Nc2ccc3c(c2)OCO3)cc1OCC(N)=O	C2C12 statin 100.5
Cc1cc(C)c2c(CN3CCC(C)CC3)cc(=O)oc2c1	none
CN(C)c1ccc(C(=O)N2CCN(c3cc(C(F)(F)F)nc4ccccc34)CC2)cc1	Wnt bcat act 55
Cc1ccnc(SCC(=O)Nc2sc3c(c2C#N)CCC(C(C)(C)C)C3)n1 (stereo not given)	none (no result: Wnt bcat act)
O=c1cc(-c2cccs2)oc2ccc(Cl)cc12	none
Cc1ccc(N/C=C/c2onc(C)c2[N+](=O)[O-])cc1	MITF act 113, Wnt bcat act 40
CC(C)C(=O)Nc1cc(S(=O)(=O)N2CCOCC2)ccc1N1CCCCC1	C2C12 statin 108.0 (no result: esBAF inh)
Cc1cc(C)c2nc(N3CCCC(C(=O)NCCCN4CCOCC4)C3)sc2c1 (stereo not given)	none (no result: C2C12 statin, esBAF inh)
C[C@H](CO)N1C[C@H](C)[C@H](CN(C)C(=O)Cc2ccccc2)Oc2ncc(-c3cncnc3)cc2C1=O	none (no result: Rtt109 Vps75, MITF act, Wnt bcat act)
CCCCN(Cc1ccccc1)c1ncnc2nc[nH]c12	esBAF inh 67 (no result: MITF act, Wnt bcat act)
CC(=NC1CC1)C1=C(O)c2ccccc2C1=O	MITF act 98
CCSc1nnc(Nc2ccccc2)s1	esBAF inh 58
COc1ccc(S(=O)(=O)Nc2ccc3c(c2)C(=O)N([C@H](C)CO)C[C@@H](C)[C@@H](CN(C)S(=O)(=O)c2ccc(F)cc2)OCCCC[C@H](C)O3)cc1	C2C12 statin 141.3 (no result: Rtt109 Vps75, MITF act, Wnt bcat act)
CSc1cccc(NC(=O)c2cnn3ccccc23)c1	MITF act 104, Wnt bcat act 40 (no result: C2C12 statin, esBAF inh)
Cc1cnn(C(=S)NCc2ccc(Cl)cc2)c1	none (no result: Rtt109 Vps75, MITF act, C2C12 statin, esBAF inh)
Cc1ccccc1-n1c(C)nnc1SCc1nc2ccccc2s1	esBAF inh 69
C[C@@H]1CN([C@@H](C)CO)C(=O)Cc2cc(NC(=O)Cc3cn(C)c4ccccc34)ccc2O[C@@H]1CN(C)Cc1ccc(Cl)c(Cl)c1	none (no result: Rtt109 Vps75, MITF act, Wnt bcat act)

Screening results (PubChem BioAssay)
